# ABCB6 inh 2 = inhibitors of human ABC transporter ABCB6; K562-ABCB6 porphyrin accumulation, flow cytometry, 1 h; active compounds read low; fluorescence ratio to DMSO, % at 10 µM; Q9NP58; 360,000 tested, 0.19% active;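 active = fluorescence ratio to DMSO below 75%, the collection mean minus 3 SD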;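 also: signal is porphyrin accumulated inside mitochondria; 100% equals median channel fluorescence of DMSO control wells; lower ratio means ABCB6 inhibition with less porphyrin fluorescence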
# Target sequence (Q9NP58 whole entry, looked up): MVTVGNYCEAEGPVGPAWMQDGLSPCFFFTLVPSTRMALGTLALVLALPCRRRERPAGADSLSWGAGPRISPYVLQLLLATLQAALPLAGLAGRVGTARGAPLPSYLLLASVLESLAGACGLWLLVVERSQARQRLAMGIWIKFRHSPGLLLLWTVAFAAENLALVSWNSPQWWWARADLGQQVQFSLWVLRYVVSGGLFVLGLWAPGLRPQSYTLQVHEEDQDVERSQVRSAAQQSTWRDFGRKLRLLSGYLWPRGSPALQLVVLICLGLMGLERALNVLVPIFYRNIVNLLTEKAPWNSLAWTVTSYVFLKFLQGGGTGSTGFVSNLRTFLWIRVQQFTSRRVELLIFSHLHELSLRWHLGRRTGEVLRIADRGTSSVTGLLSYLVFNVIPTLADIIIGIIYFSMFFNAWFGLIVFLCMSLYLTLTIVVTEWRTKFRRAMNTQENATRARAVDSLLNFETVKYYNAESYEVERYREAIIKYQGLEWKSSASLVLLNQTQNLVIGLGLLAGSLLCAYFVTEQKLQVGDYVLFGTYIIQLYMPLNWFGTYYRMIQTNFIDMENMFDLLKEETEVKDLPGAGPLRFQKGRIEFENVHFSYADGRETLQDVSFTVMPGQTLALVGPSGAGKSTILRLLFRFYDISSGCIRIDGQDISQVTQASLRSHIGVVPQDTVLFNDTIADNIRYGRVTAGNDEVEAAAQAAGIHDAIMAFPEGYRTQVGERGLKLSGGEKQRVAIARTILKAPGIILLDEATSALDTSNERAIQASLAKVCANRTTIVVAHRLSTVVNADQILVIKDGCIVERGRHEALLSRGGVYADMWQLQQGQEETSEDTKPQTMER
# PG9 Ab binder = binds the HIV-1 gp120 antibody PG9. inhibition, % at 6.7 µM. TR-FRET gp120-PG9 antibody binding. 360,000 tested, 0.43% active. AID 624416; in the data active = inhibition above about 8.5%
# rCAG RNA binder = molecules binding r(CAG) RNA repeats | r(CAG) RNA repeat, TO-PRO-1 dye displacement fluorescence | 370,000 tested, 1.3% active | AID 651821 | inhibition, % at 3 µM;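 active = inhibition above the plate cutoff, the mean of all test compounds on that plate plus 3 SD, cut at about 35% in these data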;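 also: 0% = DMSO alone and 100% = 100 µM mitoxantrone as full dye displacement; higher means more dye released from RNA so lower well fluorescence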
# Exocytosis inh = blocks lytic granule exocytosis; TALL-104 LAMP-1 surface exposure, flow cytometry; cells stimulated with thapsigargin and PMA; inhibition, % at 10 µM; 360,000 tested, 0.66% active;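 active = inhibition above about 55%, limit read from the data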
# rCAG bind conf = r(CAG) RNA repeat binding, confirmation; shares compounds with rCAG RNA binder; TO-PRO-1 dye displacement fluorescence; inhibition, % at 3 µM; 4,300 tested, 70% active;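 active = inhibition above a per-plate cutoff, the mean inhibition of sample wells plus 3 SD, cut at about 35% in these data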;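 also: loss of TO-PRO-1 fluorescence as compound displaces dye from 1x1 AA loop RNA; 0% = DMSO only wells and 100% = 100 µM mitoxantrone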
# DNA CAG counter = DNA CAG dye complex inhibition counter-screen | 4,300 tested, 94% active | shares compounds with rCAG RNA binder | d(CAG) DNA oligo TO-PRO-1 dye displacement, fluorescence | inhibition, % at 3 µM | AID 652068;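 active = inhibition above its plate's cutoff, the mean test-well inhibition plus 3 SD, cut at about 4.8% in these data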;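 also: 0% = DNA dye mix with DMSO and 100% = 100 µM mitoxantrone; hits displace the dye from DNA and so lower well fluorescence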
# An asterisk follows results filed as active; x = no result given. The list is not random: actives were taken first. Their share in the collection is about 2.5%.
SMILES,ABCB6 inh 2,PG9 Ab binder,rCAG RNA binder,Exocytosis inh,rCAG bind conf,DNA CAG counter
CCCC[C@@H]1C=C(C(=O)O)[C@H](c2ccc(Br)cc2)N1S(=O)(=O)c1ccc(C)cc1,96,2,53*,2,54*,19*
O=C(O)CCC(=O)N1N=C(c2ccccc2)CC1c1ccc(Br)cc1 (stereo unspecified),110,1,13,-1,x,x
CC(C)(C)n1nc2c(c1NC(=O)C1CC(=O)N(c3ccc(Cl)cc3)C1)CS(=O)(=O)C2 (stereo unspecified),99,-2,0,-1,x,x
Cc1nc2ccc([N+](=O)[O-])cc2nc1C,96,-2,-4,10,x,x
C#CCN(C[C@H]1[C@H](OC(=O)NCc2ccccc2F)[C@H](OC(=O)NCc2ccccc2F)C[C@H]2C(=O)N(c3ccccc3)C(=O)[C@@H]12)S(=O)(=O)c1ccc(C)cc1,99,0,19,1,x,x
Cc1cc(N2CCN(Cc3nc(-c4ccc(Cl)cc4)oc3C)CC2)cc(C)n1,95,-1,7,5,x,x
O=c1[nH]c(=S)[nH]c2c1C(c1ccc(Br)cc1)c1c([nH]c(=S)[nH]c1=O)O2,151,-1,87*,-7,84*,48*
CC1CCCCC1NC(=O)COC(=O)c1c2c(nc3ccccc13)/C(=C/c1ccco1)CC2 (stereo unspecified),116,2,53*,-1,51*,28*
CCN(CC(=O)Nc1c(F)cccc1F)C(=O)c1cccn1C,93,-1,7,-8,x,x
O=C(Nc1scc(-c2ccccc2)c1C(=O)O)c1ccc(F)cc1,104,-2,36*,4,23,5.0*
COc1ccccc1-n1c(SCC(=O)Nc2cccc3ccccc23)nc(O)cc1=O,110,0,48*,-2,20,9.0*
CCOC(=O)CN1CCC(C2(c3cc4ccccc4[nH]3)OCCO2)CC1,98,-1,-2,-4,x,x
N#C/C(=C\c1ccc(OCc2ccc(Cl)cc2)cc1)C(=O)Nc1cccc(C(=O)O)c1,86,-1,2,-6,x,x
O=C(O)c1ccc(-c2nc3ccccc3s2)o1,104,1,2,-9,x,x
Cc1ccc2nc(-c3ccc(NC(=O)CSCC(=O)O)cc3)sc2c1,95,1,53*,8,39*,11*
CCc1cccc(OCC(=O)Nc2ccc(C(=O)O)cc2NC(=O)COc2cccc(CC)c2)c1,105,-1,78*,3,72*,36*
[O-]c1c[n+](-c2ccc(-[n+]3cc([O-])on3)cc2)no1,109,2,3,-2,x,x
O=C(Cn1cnc2ccccc2c1=O)NCCC(=O)Nc1ccc(F)cc1,101,-2,0,5,x,x
CCOc1ccc(-n2c(SCC(=O)Nc3ccc(S(=O)(=O)Nc4nccs4)cc3)nnc2-c2ccc(C(C)(C)C)cc2)cc1,x,x,60*,x,55*,25*
O=C(Nc1nccs1)c1cc(-c2ccco2)nc2ccccc12,94,-3,38*,1,25,17*
Cc1[nH][nH]c(=O)c1C(c1ccc(Cl)cc1)c1c(C)[nH][nH]c1=O,98,-2,5,-2,x,x
COc1ccc2nc(NC(=O)c3ccc(NS(=O)(=O)c4cccs4)cc3)sc2c1,97,0,65*,-1,66*,29*
O=C1NN(c2ccccc2)C(=O)/C1=C/c1ccc(Sc2cccc3ccccc23)o1,93,4,48*,0,92*,68*
CCCCn1ccnc1C(=O)c1cc(S(=O)(=O)N2CCOCC2)ccc1C,97,2,-4,14,x,x
CCOc1ccc(OCC)c(NC(=O)CN(c2ccc(C)cc2)S(=O)(=O)c2c(C)noc2C)c1,90,-1,0,-4,x,x
SMILES,ABCB6 inh 2,PG9 Ab binder,rCAG RNA binder,Exocytosis inh,rCAG bind conf,DNA CAG counter
CCC(C)c1c(O)nc(SCC(=O)N2CCOCC2)[nH]c1=O (stereo unspecified),107,2,-5,0,x,x
Cc1ccc(-c2csc(NC(=O)c3ccc(F)cc3)c2C(=O)O)cc1,103,1,63*,35,39*,8.8*
N#CCCN(C(=O)COC(=O)c1ccc(S(=O)(=O)Nc2ccccc2)cc1)c1ccccc1,100,0,4,2,x,x
O=C(O)CCn1cc(/C=C2\NC(=S)N(c3ccccc3)C2=O)c(-c2ccc(Br)cc2)n1,101,-2,41*,-8,39*,9.4*
O=C(CC1NCCNC1=O)NC1Cc2ccccc2C1 (stereo unspecified),97,-2,4,-9,x,x
O=C(N[C@H](Cc1ccccc1)C(=O)N1CCN(CC(=O)N2CCCC2)CC1)[C@H]1O[C@@H](n2ccc(=O)[nH]c2=O)[C@H](O)[C@@H]1O,x,-1,-1,x,x,x
CN(C)c1ccc(/C=C(/NC(=O)c2ccccc2)C(=O)N/N=C/c2ccc([N+](=O)[O-])c(O)c2)cc1,103,-11,67*,-2,62*,26*
COc1ccc(/C=C2/SC(=S)N(NS(=O)(=O)c3ccccc3)C2=O)cc1,102,1,74*,34,66*,29*
COc1ccc2[nH]c(O)c(N=NC(=O)c3ccc(NS(=O)(=O)c4cccs4)cc3)c2c1,110,0,36*,1,57*,25*
N#C/C(=N\Nc1ccc(F)cc1)C(=O)C1CC1,90,-1,0,3,x,x
O=[N+]([O-])c1cc(/C=N/NC(=S)Nc2ccccc2Cl)ccc1Cl,96,1,26,21,x,x
COc1ccc(OCC(=O)NNC(=O)c2cccc(O)c2)cc1,97,2,0,-2,x,x
Cc1ccc(-n2cccc2/C=C2/C(=N)N3C(=NC2=O)SN=C3S(C)(=O)=O)cc1Cl,95,2,89*,-2,92*,73*
COc1ccc(CN(CC2CCC(C(=O)O)CC2)C(=S)Nc2ccc(C)c(Cl)c2)cc1 (stereo unspecified),106,-1,35*,-2,33,5.8*
CCCCC(NC(=O)Cc1c(C)c2cc3c(-c4ccccc4)coc3c(C)c2oc1=O)C(=O)O (stereo unspecified),97,-3,37*,14,65*,24*
CC(C)=C1C(=O)NN(c2ccc(C)c(Cl)c2)C1=O,94,-2,94*,10,23,8.1*
CC(OC(=O)C1=Cc2ccccc2OC1)C(=O)NCC1CCCO1 (stereo unspecified),102,-1,71*,-2,78*,44*
CCN(CC)S(=O)(=O)c1cc(NS(=O)(=O)c2c(Cl)cccc2Cl)ccc1C,101,-2,34,0,x,x
CC(=O)C1=C(O)C2(C)c3c(O)c(C)c(O)c(C(C)=O)c3OC2CC1=O (stereo unspecified),102,1,76*,-1,52*,18*
CCCCCCCCCCS(=O)(=O)N/N=C/c1ccc([N+](=O)[O-])cc1,91,0,42*,-2,52*,16*
Cn1c2ccccc2c2cc(/C=N/NC(=O)c3cc(O)ccc3O)ccc21,99,-4,66*,5,62*,31*
O=C(O)/C(=C\c1ccc(F)cc1)c1ccc(-c2ccccc2)cc1,98,-1,38*,23,40*,9.7*

# Source: PubChem
